Source: PubChem BioAssay (NCI)
This is part of a sample that, as a whole, favours compounds with a hit. Of some 83,000 tested, about 20% had one in any assay.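 Percent growth is the endpoint: 0 to 100 indicates growth inhibition (40 means 60% inhibition), 0 means no net growth, and negative values indicate cell death.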 A number with no mark means an inactive call. Activity calls are given as the source filed them. The calls were made as follows: active = growth percent below 10; inactive = the rest.

Experiments:
Test in all cases: NCI-60 one-dose screen, 48 h (100 = growth as untreated, 0 = no growth, -100 = all killed)
Details in all cases: 10 µM unless noted
SR leukemia = tested on: SR leukemia
RPMI-8226 leukemia = tested on: RPMI-8226 leukemia
OVCAR-8 ovarian = tested on: OVCAR-8 ovarian
OVCAR-5 ovarian = tested on: OVCAR-5 ovarian
OVCAR-4 ovarian = tested on: OVCAR-4 ovarian
SK-OV-3 ovarian = tested on: SK-OV-3 ovarian
IGROV1 ovarian = tested on: IGROV1 ovarian
OVCAR-3 ovarian = tested on: OVCAR-3 ovarian
HS 578T breast = tested on: HS 578T breast
NCI/ADR-RES ovarian = tested on: NCI/ADR-RES ovarian
T-47D breast = tested on: T-47D breast
BT-549 breast = tested on: BT-549 breast
MDA-MB-435 melanoma = tested on: MDA-MB-435 melanoma
SW-620 colon = tested on: SW-620 colon
MCF7 breast = tested on: MCF7 breast
HCT-116 colon = tested on: HCT-116 colon
HCC-2998 colon = tested on: HCC-2998 colon
KM12 colon = tested on: KM12 colon

SMILES | growth (SR leukemia) | growth (RPMI-8226 leukemia) | growth (OVCAR-8 ovarian) | growth (OVCAR-5 ovarian) | growth (OVCAR-4 ovarian) | growth (SK-OV-3 ovarian) | growth (IGROV1 ovarian) | growth (OVCAR-3 ovarian) | growth (HS 578T breast) | growth (NCI/ADR-RES ovarian) | growth (T-47D breast) | growth (BT-549 breast) | growth (MDA-MB-435 melanoma) | growth (SW-620 colon) | growth (MCF7 breast) | growth (HCT-116 colon) | growth (HCC-2998 colon) | growth (KM12 colon)
CCC(C)C(N)C(=O)NNc1n[nH]c(=S)n1N (stereo unspecified) | 99.7% | 99.9% | 97.8% | 99.2% | 102% | 99.3% | 105% | 107% | 91.6% | 102% | 104% | 104% | 103% | 96.9% | 96.9% | 108% | 106% | 104%
COc1ccc(-c2nc(SCC(C)C)nc(N/N=C(/C)c3ccc(OC)c(OC)c3)c2C#N)cc1 | 70.9% | 71.3% | 93.4% | 81.7% | 86.3% | 93.3% | 78.8% | 79.7% | 76% | 90.2% | 54.7% | 97.8% | 87.9% | 84.4% | 80.6% | 96.6% | 92.4% | 74%
O=S(=O)(NCCNc1nccc(-c2c(-c3ccc(F)c(O)c3)nc3occn23)n1)c1ccccc1 | 20.2% | 33.7% | 53.7% | 101% | 85.8% | 68.6% | 43.9% | 77.1% | 54.4% | 109% | 71.9% | 80.8% | 28.1% | 63.5% | 36.5% | 22.6% | 62.1% | 52.6%
Cc1cc(C(=O)Nc2ncnc3nc[nH]c23)no1 | 89.6% | 95% | 102% | 116% | 114% | 97.2% | 89.6% | 108% | 95.5% | 106% | 103% | 106% | 102% | 96.1% | 93.3% | 105% | 104% | 99.5%
COc1ccc(C(=O)c2cc3c(N)c(C(=O)Nc4cccc(Cl)c4)sc3nc2C)cc1 | -18.2% (active) | 9.77% (active) | 27.1% | 49.3% | 49.5% | 44% | 47.9% | 0.514% (active) | 18.5% | 8.84% (active) | 43.8% | 78.1% | -35.2% (active) | 35.4% | 26.5% | 14.9% | 18.3% | 22.1%
O=C(CSc1nc2sc3c(c2c(=O)n1Cc1ccccc1)CCCC3)N1CCN(c2ccccc2)CC1 | 101% | 94.1% | 97.9% | 102% | 96.1% | 92.1% | 103% | 106% | 101% | 94.8% | 80.9% | 90.1% | 101% | 102% | 95.5% | 85.4% | 103% | 101%
O=C(CNCCO)Nc1ccc2ncnc(Nc3ccc(OCc4cccc(F)c4)c(Cl)c3)c2c1 | 12.9% | 88.2% | 80.4% | 85.5% | 93.8% | 16.4% | 33.6% | 72.7% | 103% | 90.1% | 45.2% | 80.5% | 96.8% | 106% | 82.5% | 64.3% | 97% | 87%
O=C1Nc2c(ccc(Cl)c2Cl)/C1=C/c1ccc([N+](=O)[O-])cc1 | 69.7% | 90.1% | 95.1% | 98.1% | 100% | 93.8% | 98.6% | 108% | 100% | 93.9% | 85.3% | 87.4% | 93% | 100% | 90.4% | 76.9% | 108% | 110%
Cc1cccc(C)c1-c1cc(Cc2ccc(Cl)cc2)c(=O)[nH]n1 | 4.66% (active) | 52.2% | 97.1% | 96.5% | 97.6% | 103% | 77.6% | 103% | 94% | 96.1% | 86.4% | 86.1% | 119% | 104% | 97.2% | 96.9% | 86.4% | 103%
C=C(C)[C@@H]1CC[C@]2(C(=O)NCCCN(CCC#N)CCC#N)CC[C@]3(C)[C@H](CC[C@@H]4[C@@]5(C)CCC(=O)C(C)(C)[C@@H]5CC[C@]43C)[C@@H]12 | 108% | 101% | 97.9% | 103% | 92.6% | 93% | 102% | 107% | 96.3% | 103% | 102% | 95.5% | 105% | 101% | 92.8% | 97.3% | 108% | 104%
Cc1cccc(Oc2ccc(Nc3ncnc4ccc(NC(=O)CN(C)C)cc34)cc2Cl)c1 | 1.9% (active) | 46.6% | 57.3% | 60.9% | 45.2% | 16% | 3.8% (active) | 40.7% | 68% | 47.2% | 39.4% | 72.9% | 34.5% | 12.6% | 22.7% | 21.4% | 13.3% | 35.1%
Cc1ccc2[nH]c(=O)cc(-n3nncc3COc3ccc(C=O)cc3)c2c1 | 102% | 102% | 107% | 101% | 104% | 107% | 106% | 102% | 96.7% | 109% | 97.5% | 90.8% | 103% | 99.4% | 95.6% | 108% | 109% | 106%
O=c1[nH]nc(-c2ccc(Br)cc2)cc1Cc1ccc(O)cc1 | -29.1% (active) | 53.8% | 92.7% | 106% | 97.6% | 92.9% | 82.4% | 92.4% | 64.1% | 71% | 83.2% | 95.8% | 113% | 97.3% | 86% | 100% | 118% | 108%
CCN1C(=O)/C(=c2\sc3n(c2=O)NC2C(N=3)N(CC)C(=O)N2CC)c2ccccc21 (stereo unspecified) | 22.7% | 64.9% | 46.5% | 53.8% | 46% | 70.2% | 41.6% | -12.7% (active) | 37% | 12.1% | 36.3% | 58.8% | -38.6% (active) | 39.5% | 37.2% | 12.9% | 58.9% | 20.1%
Cc1nc2sc(C(=O)Nc3cccc(Br)c3)c(N)c2cc1C(=O)c1ccc(C(F)(F)F)cc1 | 47% | 88.6% | 72.7% | 82.3% | 6.24% (active) | 91.7% | 73.8% | 83.2% | 40.7% | 80.7% | 95.1% | 95.7% | 87.9% | 72.2% | 70% | 56.1% | 86.9% | 84.8%
O=C1C(=O)c2c(nc3ncccn23)-c2ccccc21 | -14.8% (active) | -25.3% (active) | -60.7% (active) | -88.1% (active) | -96.2% (active) | -97.9% (active) | -58.5% (active) | -50.2% (active) | -18.7% (active) | -32.8% (active) | -48.5% (active) | -94% (active) | -93.8% (active) | -60.6% (active) | -53.8% (active) | -79% (active) | -92.7% (active) | -62.6% (active)
O=C(O)c1cn(C2CC2)c2cc(N3CCN(C(=O)C[n+]4cccc5ccccc54)CC3)c(F)cc2c1=O | 15.6% | 61.1% | 74.1% | 100% | 54.5% | 106% | 92.7% | 51.1% | 84.9% | 93.8% | 74% | 75.8% | 59.5% | -17.2% (active) | 45.2% | 23.7% | 106% | 92.3%
